Experimental data taken from PubChem BioAssay (NCI).
Compounds without any hit were thinned out: in the full panel of roughly 79,000, 15% have a hit. Cut-off read from the data, not from the text of the source: active = growth inhibition above about 70%; inactive = the rest.

What was measured:
[1] = NCI Yeast Anticancer Drug Screen. Data for the rad50 strain (AID 155);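 note: 0% = growth of vehicle-only cultures of the same strain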; conditions: S. cerevisiae rad50 strain growth inhibition; at 50.0 µM; stronger effect = higher value
Procedure, shortened: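 Relative growth inhibition (compound vs vehicle) was measured in yeast with a defined repair-gene alteration.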

[2] = NCI Yeast Anticancer Drug Screen. Data for the mec2-1 strain (AID 157); conditions: S. cerevisiae mec2-1 strain, at 50.0 µM, stronger effect = higher value
Procedure, shortened: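 Test agents were screened against the mec2-1 yeast strain, with defined DNA repair or cell cycle alteration. Growth was scored as inhibition against vehicle-only controls.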

[3] = NCI Yeast Anticancer Drug Screen. Data for the sgs1 mgt1 strain (AID 161);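 note: 0% = growth of cultures given vehicle only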; conditions: S. cerevisiae sgs1 mgt1 strain, at 50.0 µM, stronger effect = higher value
Procedure, shortened: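 Test agents were incubated with a DNA-repair-mutant yeast strain. Growth was then read and compared against vehicle-treated controls.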

[4] = NCI Yeast Anticancer Drug Screen. Data for the cln2 rad14 strain (AID 165);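 note: 0% = growth equal to vehicle treated cultures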; conditions: S. cerevisiae cln2 rad14 strain, at 50.0 µM, stronger effect = higher value
Procedure, shortened: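 Growth of compound-exposed yeast (cln2 rad14 genotype) measured and expressed as inhibition relative to vehicle.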

[5] = NCI Yeast Anticancer Drug Screen. Data for the bub3 strain (AID 167); conditions: S. cerevisiae bub3 mutant strain, at 50.0 µM, stronger effect = higher value
Procedure, shortened: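 Screening used yeast with an engineered genetic alteration affecting cell cycle control. Compound-exposed cultures were compared with vehicle cultures, and reduced growth was taken as inhibition.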

[6] = NCI Yeast Anticancer Drug Screen. Data for the mlh1 rad18 strain (AID 175); conditions: S. cerevisiae mlh1 rad18 strain growth inhibition; at 50.0 µM; stronger effect = higher value
Procedure, shortened: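 In this whole-cell yeast screen, a strain with altered DNA damage repair is challenged with compound, and its growth is measured against matched vehicle-treated controls.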

Measured: growth inhibition

O=C(OCc1ccccc1)c1ccccc1
inactive: [1] 18.9% | [2] 3.05% | [3] 10.8% | [4] -13.3% | [5] 28.1% | [6] 51.9%

COC1C(OC(N)=O)C(O)C(Oc2ccc3c(O)c(NC(=O)c4ccc(O)c(CC=C(C)C)c4)c(=O)oc3c2C)OC1(C)C (configuration not stated)
inactive: [1] 7.2% | [2] -23.4% | [3] 1.7% | [4] -6.1% | [5] 9.1% | [6] 26.4%

Cc1nc2c(=O)[nH]c(=S)[nH]c2[nH]c1=O
inactive: [1] -15.2% | [2] -28% | [3] -2.1% | [4] 12.5% | [5] -1.3% | [6] -1%

O=C(Nc1nc(=S)[nH][nH]1)C(=O)C1C(=O)Nc2ccccc2S1=O (configuration not stated)
inactive: [1] 3.45% | [2] -10.8% | [3] -4.2% | [4] 4% | [5] -20.9% | [6] -0.6%

[N-]=[N+]=NC1CC(n2ccc(N)nc2=O)OC1CO (configuration not stated)
inactive: [1] -3.9% | [2] 13.6% | [3] 0.8% | [4] -6.65% | [5] -8.95% | [6] 8.8%

O=C1CCC(=O)N1CC1CC2CCC1C2 (configuration not stated)
inactive: [1] 40% | [2] 4.15% | [3] 22.2% | [4] 23.8% | [5] 4.4% | [6] 36%

CC1CCC(OC(=O)Cc2ccccc2)CC1 (configuration not stated)
inactive: [1] 26.7% | [2] 18% | [3] 9.55% | [4] -15.1% | [5] 18.5% | [6] 24.6%

OC1CCCCC2CC2C1O (configuration not stated)
inactive: [1] 9.25% | [2] -2.8% | [3] 6.8% | [4] -44.7% | [5] 3.55% | [6] -5.65%

CCC#CCN(CCC)CCC
inactive: [1] -8.55% | [2] 7.1% | [3] -10.7% | [4] -41.1% | [5] -17.9% | [6] -18.9%

COC(=O)CCC(=O)O
inactive: [1] 8.6% | [2] -0.1% | [3] 11.2% | [4] -8.05% | [5] -2.05% | [6] 43.4%

CCCCc1nc(C)oc1C(C)C
inactive: [1] -31.2% | [2] -15.8% | [3] -8.05% | [4] -5.45% | [5] -23.9% | [6] -8.2%

COP(=O)(CC(=O)C1OC(C)(C)OC1C(O)COCc1ccccc1)OC (configuration not stated)
inactive: [1] -21.3% | [2] 22.9% | [3] 22.9% | [4] 14.3% | [5] 14.6% | [6] 5.85%

O=C1CSC2=NC3=C(COC/C3=C\c3ccc(Br)cc3)C(c3ccc(Br)cc3)N12 (configuration not stated)
inactive: [1] 7.05% | [2] 14.3% | [3] 39.1% | [4] 18.9% | [5] 33.6% | [6] 33.1%

CC(CO)(CO)[N+](=O)[O-]
inactive: [1] 19.2% | [2] 9.65% | [3] -5.85% | [4] -46.5% | [5] 6.25% | [6] 19.9%

N#Cc1c[nH]n2ccnc12
inactive: [1] -16.7% | [2] -20.4% | [3] -23.4% | [4] -21.7% | [5] -4.1% | [6] -17.1%

CC1OC(OC2C(Oc3cc(O)c4c(=O)cc(-c5ccc(O)cc5)oc4c3)OC(CO)C(O)C2O)C(O)C(O)C1O (configuration not stated)
inactive: [1] -6.15% | [2] 5.75% | [3] -14.2% | [4] -19.9% | [5] 6.35% | [6] -7.65%

O=C(Nc1ccc(C2=NCCN2)c(O)c1)c1ccc(C(=O)Nc2ccc(C3=NCCN3)c(O)c2)cc1
inactive: [1] 32.6% | [2] 3.95% | [3] 23.2% | [4] 36.2% | [5] 7.5% | [6] 28.6%

CC(=O)Nc1ccc(OC(C)=O)cc1
inactive: [1] 14.4% | [2] -0.85% | [3] 3.55% | [4] 20.5% | [5] 2.7% | [6] 24.4%

CCOC(=O)C1=NN(c2ccccc2)C(=O)/C1=C\N1C(=O)/C(=C/c2cccc(OC)c2O)SC1=S
inactive: [1] 30.5% | [2] 8.55% | [3] 31.6% | [4] 20.4% | [5] -0.35% | [6] 21.6%

C[S+](C)N(c1ccccc1)C(C)(C)C
inactive: [1] -10.1% | [2] -8.2% | [3] -0.45% | [4] -17.4% | [5] -22.7% | [6] -6.1%

CCCCCCC#CC(=O)OC
inactive: [1] -3.05% | [2] -21.6% | [3] 1.5% | [4] 15.4% | [5] -11.6% | [6] 24.4%

O=C(O)Cc1[nH]c(=O)[nH]c(=O)c1CCl
inactive: [1] -27.9% | [2] -7.75% | [3] -10.1% | [4] -1.3% | [5] -19.2% | [6] -18.1%

Fc1ccc2cc3cccc[n+]3cc2c1
inactive: [1] 27.1% | [2] 7.05% | [3] 32.4% | [4] 14.4% | [5] 10.1% | [6] 2.35%

Nc1cn[nH]c(=O)n1
inactive: [1] -3.6% | [2] 20.6% | [3] 2% | [4] 13.3% | [5] 10.4% | [6] 2.7%

NCCc1c(-c2cccnc2)[nH]c2ccccc12
inactive: [1] -14.5% | [2] -9.1% | [3] -2.75% | [4] -25.4% | [5] 7.6% | [6] 1.1%

CCN(CC)C1Oc2cc3c(cc2C(c2cc(OC)c(O)c(OC)c2)C1C)OCO3 (configuration not stated)
inactive: [1] -14.6% | [2] -23.9% | [3] -7.7% | [4] 3.35% | [5] -7.1% | [6] 3.85%

FC(F)(F)c1ccccc1N=Cc1cccs1
inactive: [1] -12.1% | [2] -9.55% | [3] 23.1% | [4] 3.05% | [5] 13.4% | [6] 20.3%

CC1(C)CC2(CC3(C1)SCCS3)SCCS2
inactive: [1] -11.2% | [2] -5.25% | [3] -8.8% | [4] 5.45% | [5] -5.8% | [6] 1.35%

Clc1ccc(/C=C/c2ccc3ccccc3n2)cc1
inactive: [1] -2.65% | [2] -11.6% | [3] -13% | [4] -28.3% | [5] -14% | [6] 12%

COC(=O)c1nc(NN)[nH]c(=O)c1CCCCCc1c(C(=O)OC)[nH]c(NN)cc1=O
inactive: [1] -35.4% | [2] -6.65% | [3] -14.1% | [4] 14.9% | [5] -18.1% | [6] -8.85%

CC(=O)NS(=O)(=O)c1ccc(N=C=S)cc1
inactive: [1] -7.25% | [2] 1.85% | [3] -12.8% | [4] -19.4% | [5] -2.9% | [6] -1.05%

Cc1c(C(=O)OCCCl)c(=O)n(-c2ccccc2)n1C
inactive: [1] -43.4% | [2] -56.2% | [3] 4.7% | [4] 19.6% | [5] -33.5% | [6] -0.55%

OC1CCCN(Cc2ccccc2)C1 (configuration not stated)
inactive: [1] 9.3% | [2] -15.7% | [3] 8.55% | [4] 4.5% | [5] 11.3% | [6] 7.35%

Cc1ccccc1NC(=O)/C(C#N)=N\Nc1nc[nH]c1C(N)=O
inactive: [1] -33.7% | [2] -22.6% | [3] -11.8% | [4] 6.2% | [5] -45.9% | [6] 13.1%

CC(=O)NO
inactive: [1] 22.1% | [2] -4.05% | [3] 12.1% | [4] -7.05% | [5] -4.6% | [6] 11.3%

COC1(C)CNc2ccccc2C(=O)N1 (configuration not stated)
inactive: [1] 6.65% | [2] -7.4% | [3] 22.9% | [4] 19.1% | [5] 23.1% | [6] 6.55%

CCOC(=O)c1ccccc1C(=O)c1ccccc1O
inactive: [1] -5.8% | [2] -18% | [3] -1.6% | [4] -0.45% | [5] -5.45% | [6] 18.4%

COCCOC(=O)C(O)c1ccccc1 (configuration not stated)
inactive: [1] 23.9% | [2] 13.9% | [3] 9.05% | [4] 9% | [5] 12.8% | [6] 10.4%

CC(C(=O)O)n1c(=O)ssc1=O (configuration not stated)
inactive: [1] 1.95% | [2] 3.05% | [3] 1.3% | [4] -9.25% | [5] -8.7% | [6] 0%

C=C[Si](Cl)(Cl)c1ccccc1
inactive: [1] 15.9% | [2] -2.45% | [3] 1.65% | [4] -0.15% | [5] 6.5% | [6] 11.2%

Cc1cccc(Cl)c1NC(=O)N(C)c1ccccc1
inactive: [1] 8.95% | [2] -11.9% | [3] 14.2% | [4] 23.4% | [5] 23.9% | [6] 11.7%

COC(=O)NC1C(C)OC(OC2C/C=C(/C)C3C=CC4C(OC5CC(OC6CCC(OC7CC(O)C(OC8CCC(O)C(C)O8)C(C)O7)C(C)O6)C(OC(C)=O)C(C)O5)C(C)CC(C)C4C3(C)/C(O)=C3/C(=O)OC4(CC(C=O)=CC(O)C4/C=C\2C)C3=O)CC1(C)[N+](=O)[O-] (configuration not stated)
inactive: [1] 21.1% | [2] 20.9% | [3] 22.2% | [4] 25.6% | [5] 22.9% | [6] -38%
